Screens from PubChem BioAssay.
BAZ2B inh: BAZ2B (human) inhibition | Q9UIF8 | AlphaScreen BAZ2B-H3K14Ac peptide displacement | Potency, µM (series often up to 114 µM), for the others: top-dose activity change, negative = inhibition, usual class: inhibitors | hit rate 4.4% among 360,000 | AID 504333; further: on the % scale 0 is the no-effect control and ±100 the full control effect; nearly all actives have a fitted effect of over 60% in size
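Compounds, titrated to a top concentration of 110 uM, were incubated 30 min at room temperature with preformed BAZ2B/acetyl-K14 H3 peptide complex (50 nM each). Proximity signal was measured by AlphaScreen after 20 min with beads.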
G9a block: inhibitors of human histone lysine methyltransferase G9a; G9a H3K9 monomethylation, AlphaScreen, 2 h; Potency, µM (top dose mostly 102 µM), inactives show top-dose activity, negative = inhibition, most hits filed as inhibitors; hit rate 8.8% among 350,000; AID 504332; further: on the % scale 0 is the no-effect control and ±100 the full control effect; nearly all actives have a fitted effect of over 75% in size
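Methyltransferase reactions run at room temperature for 2 h (20 nM enzyme, 500 nM biotin-H3K9 peptide, 20 uM SAM) after a 15 min compound preincubation; product detected by AlphaScreen beads and anti-H3K9me1 antibody.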
L3MBTL1 inh: inhibitors of human L3MBTL1. Q9Y468. AlphaScreen L3MBTL1–H3K9me1 peptide binding. Potency, µM (highest dose often 57.1 µM), inactives show at the highest dose activity, negative = inhibition, most hits filed as inhibitors. hit rate 0.66% among 230,000. AID 485360; further: on the % scale 0 is the no-effect control and ±100 the full control effect; nearly all actives have a fitted effect of over 60% in size
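First, the protein-peptide complex forms for 30 min at room temperature (L3MBTL1 50 nM, biotinylated H3K9me1 peptide 75 nM). Next, compounds are pin-transferred and incubated 30 min. Finally, AlphaScreen beads are added and read after 30 min.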
HP1b chromo inh: HP1-beta chromodomain-methylated histone interaction inhibition | P83916 | Potency, µM (titrated, usually from 114 µM), without a hit: at the highest dose activity change, negative = inhibition, usual class: inhibitors | hit rate 0.56% among 390,000 | AlphaScreen HP1-beta / biotin-H3K9me3 peptide binding; further: nearly all actives have a fitted effect of over 70% in size
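Compound inhibition of the preformed complex between 50 nM HP1-beta and 50 nM biotinylated H3K9me3 peptide was read by AlphaScreen. Buffer was PBS pH 7.4 with 0.01% Tween-20. Incubations ran 30 min at room temperature, with 10 ug/mL donor/acceptor beads.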
JMJD2A Tudor: inhibitors of human JMJD2A Tudor domain; Potency, µM (doses to about 114 µM), without a hit: at the top dose activity change, negative = inhibition, actives largely listed as inhibitors; O75164; hit rate 4.4% among 390,000; AlphaScreen JMJD2A-Tudor / H3K4me3 peptide binding; further: on the % scale 0 is the no-effect control and ±100 the full control effect; nearly all actives have a fitted effect of over 50% in size
Target sequence (O75164 whole entry, looked up, the tested form may be a part): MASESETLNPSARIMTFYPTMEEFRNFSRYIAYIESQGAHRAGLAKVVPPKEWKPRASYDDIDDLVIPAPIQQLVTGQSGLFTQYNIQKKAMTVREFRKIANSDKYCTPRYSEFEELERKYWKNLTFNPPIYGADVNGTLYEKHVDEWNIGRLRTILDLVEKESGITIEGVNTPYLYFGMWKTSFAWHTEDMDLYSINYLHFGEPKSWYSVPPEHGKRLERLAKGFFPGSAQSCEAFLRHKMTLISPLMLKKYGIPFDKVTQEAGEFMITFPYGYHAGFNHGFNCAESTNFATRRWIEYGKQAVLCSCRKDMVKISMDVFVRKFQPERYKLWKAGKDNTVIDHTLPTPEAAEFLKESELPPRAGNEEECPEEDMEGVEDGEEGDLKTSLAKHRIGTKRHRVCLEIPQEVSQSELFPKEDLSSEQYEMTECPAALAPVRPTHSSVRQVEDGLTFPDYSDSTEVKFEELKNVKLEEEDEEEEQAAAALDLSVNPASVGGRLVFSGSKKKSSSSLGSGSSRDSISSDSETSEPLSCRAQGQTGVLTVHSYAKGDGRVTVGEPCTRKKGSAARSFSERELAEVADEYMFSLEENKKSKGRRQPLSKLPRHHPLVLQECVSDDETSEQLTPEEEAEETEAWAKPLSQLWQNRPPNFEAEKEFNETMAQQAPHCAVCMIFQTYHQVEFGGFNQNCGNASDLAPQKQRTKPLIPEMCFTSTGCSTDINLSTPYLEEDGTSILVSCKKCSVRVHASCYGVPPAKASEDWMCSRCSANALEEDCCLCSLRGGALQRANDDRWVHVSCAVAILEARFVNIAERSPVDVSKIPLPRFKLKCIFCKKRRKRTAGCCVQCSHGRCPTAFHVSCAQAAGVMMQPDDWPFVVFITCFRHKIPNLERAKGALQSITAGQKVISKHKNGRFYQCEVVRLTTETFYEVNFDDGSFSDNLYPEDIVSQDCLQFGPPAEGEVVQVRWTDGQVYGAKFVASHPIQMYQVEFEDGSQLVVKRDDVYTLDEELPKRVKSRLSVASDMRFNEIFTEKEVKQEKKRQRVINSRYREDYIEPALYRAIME
Sfp PPTase inh: blocks B. subtilis Sfp PPTase activity; Biochemical Sfp PPTase activity, qHTS; Potency, µM, for inactives: largest response in the series, negative = inhibition, hits mostly inhibitors; hit rate 3.5% among 310,000; AID 1490;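 further: the enzyme is Sfp with the accession as filed and its product quenches rhodamine fluorescence; 0% = enzyme reaction without inhibitor and -100% = no enzyme wells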
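Fluorescence-quenching assay with 15 nM Sfp, 5 uM rhodamine-CoA and 12.5 uM BHQ-2-labelled ybbR peptide in pH 7.6 Hepes/MgCl2 buffer. Enzyme was pre-incubated with compound for 15 min at room temperature. Rate was taken from the 30-min fluorescence change (525/598 nm).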
* hit, by the source's call; ? = inconclusive; · = not tested or not shown; [ ] = another dose, or the depositor's remark. A selection: hits, their analogues and other compounds. The true share with any hit is near 12%. The call rests on the fitted dose curve; in most records, active means well fitted curve in the direction sought with a large enough effect; inconclusive means small, poorly fitted or top-dose-only effect, or another doubt; inactive means no such curve, though single readings can be large; an effect the other way counts as inactive or inconclusive. Potency means the concentration at half of the fitted maximal effect.

SMILES	BAZ2B inh	G9a block	L3MBTL1 inh	HP1b chromo inh	JMJD2A Tudor	Sfp PPTase inh
CCCc1cc(C(=O)N2CCC(n3nccc3NC(=O)c3ccc(OC)cc3)CC2)no1	-9%	0%	·	58%	-7%	10%
Cc1c(/C=N/NC(=O)CNc2ccccc2)c2ccccn2c1C(=O)c1ccc(Cl)cc1	-5%	-19%	-3%	-3%	-14%	3%
Cc1cccnc1NC(=S)NC(=O)/C=C/c1ccco1	-21%	32µM*	·	29%	-10%	-10%
Cc1ccc(/C=C/C(=O)Nc2ccc(N(C)C)cc2)o1	35µM*	4µM*	-25%	?	50µM*	-26%
BrC(=C\c1ccccc1)/C=N/n1cnnc1	-3%	16%	-15%	22%	-7%	-3%
O=C(CSc1nnc2ccccn12)NC(=O)c1ccccc1Cl	·	·	-8%	?	-17%	·
Cc1ncoc1C(=O)N1CCc2c([nH]c3ccccc23)C1C1CCCCC1 (stereo unspecified)	25µM*	·	-4%	-2%	?	-17%
Cc1ccc2c(c1)cc(C(=O)NCc1ccc(F)cc1)n2C	-1%	5%[59 µM]	·	45%	2%	·
CC(C)CC(=O)N1CCN(c2ccc(NC(=O)c3ccco3)cc2)CC1	-14%	13%	·	26%	-7%	16%
O=C(N/N=C/c1ccccn1)c1cccc([N+](=O)[O-])c1	45µM*	?	-25%	26%	-18%[11.4 µM]	-44%
CCCCn1nc(C(=O)N(C)CC(=O)Nc2cccc(F)c2)c2ccccc2c1=O	5%	35µM*	-5%	36%	-2%	·
COCC(=O)OCC(=O)N1N=C(c2ccc(Cl)cc2)CC1c1ccco1 (stereo unspecified)	?	?	-16%	-8%	-31%	-15%
CCn1c(C(=O)N2CCC(C(=O)N3CCN(c4ccccn4)CC3)CC2)cc2sccc21	-25%	-13%[59 µM]	4%	17%	-26%	19%
Cc1ccc(/C(O)=C2/C(=O)C(=O)N(c3ccccn3)C2c2cccc([N+](=O)[O-])c2)cc1 (stereo unspecified)	-37%	35µM*	·	3%	-21%	1%
Cc1ccc(CN2CCN(/N=C/c3cccn3C)CC2)c(C)c1	50µM*	25µM*	-17%	?	40µM*	-6%
COc1ccccc1CNC(=O)Cc1csc2nc(-c3ccc(Cl)cc3)cn12	-11%	9%[59 µM]	·	8%[57 µM]	-5%	·
Cc1ccc(/C(O)=C2\C(=O)C(=O)N(CC(C)O)C2c2ccccn2)cc1 (stereo unspecified)	19%	·	6%	10%	35µM*	-10%
NC(=O)c1cc[n+](CC2=C(C(=O)O)N3C(=O)C(NC(=O)C(c4ccccc4)S(=O)(=O)[O-])C3SC2)cc1 (stereo unspecified)	·	·	·	·	·	-54%
c1ccc(-n2cccc2CNC2CCCCC2)cc1	?	?	-9%	?	3.5µM*	-14%
CCOC(=O)C1(Cc2ccccc2)CCN(Cc2cccc(OC)c2O)CC1	?	?	-15%	-8%	-25%	4%
O=C(N/N=C/C=C\c1ccco1)c1ccccn1	56µM*	35µM*	28µM*	?	79µM*	20µM*
NCC1O[C@@H](OC2C(N)C[C@H](N)[C@@H](O[C@H]3OC(CO)C(O)C(N)C3O)C2O)C(O)C(O)C1O (stereo partly specified)	·	-35%[2.33 µM]	·	·	·	17%
CCCCNc1cc(=O)n(C)c(=O)[nH]1	6%	50µM*	·	34%	-13%	-1%
CC1CCCCN1C(=O)CSc1nnc(-c2ccco2)n1CC1CCCO1 (stereo unspecified)	2%	14µM*	-3%	32%	0%	12%
COc1ccc(C(=O)Oc2c(CN3CCOCC3)cc(Cl)c3cccnc23)cc1	50µM*	?	·	34%	?	-11%
SMILES	BAZ2B inh	G9a block	L3MBTL1 inh	HP1b chromo inh	JMJD2A Tudor	Sfp PPTase inh
O=C(/C=C/c1ccco1)Nc1cccc(S(=O)(=O)N2CCOCC2)c1	-8%	-16%	?	-6%	4%	-14%
COc1cc(OC)cc(C(=O)Nc2cccc(-c3cn4ccsc4n3)c2)c1	71µM*	-24%[59 µM]	·	0%[57 µM]	?	·
CN(C(=O)c1ccc2c(c1)OCCO2)c1c(N)n(Cc2ccccc2)c(=O)[nH]c1=O	10%	?	6%	17%	4%	·
O=C1CC(c2cccc(O)c2)Oc2ccccc21 (stereo unspecified)	-2%	-51%[12.7 µM]	0%	17%	-4%	·
COc1ccc(N2CCN(c3ccc4nnc(CCC(=O)Nc5ccc(C)cc5)n4n3)CC2)cc1	45µM*	·	3%	?	?	-8%
CCCc1cc(-c2nc(-c3ccc(Cl)cc3)cs2)ccn1	46%	3%[59 µM]	28%	201%	100%	40µM*
O=C(OCC(=O)N1CCN(C(=O)c2ccco2)CC1)c1cccc(F)c1	10%	-6%[59 µM]	4%	29%	-7%	·
Cc1nc(N)sc1C(=O)Nc1ccccc1	-29%	50µM*	7%	24%	?	5%
Cc1ccccc1CC1SC(N=C(N)N)=NC1=O (stereo unspecified)	3%	-7%	2%	35%	?	8%
O=[N+]([O-])c1ccccc1/C=C/c1ccc2ccccc2n1	?	·	-14%	-12%	40µM*	-11%
CCCn1cnc2cc(NCc3ccc(Br)cc3)ccc21	45µM*	45µM*	·	?	16µM*	-9%
COCCNC(=O)c1ccc(C2SCC(=O)N2Cc2ccco2)cc1 (stereo unspecified)	-6%	·	52%	49%	-1%	11µM*
COc1cc(OC)cc(C(=O)N2CCN(C3CCC(C)CC3)CC2)c1 (stereo unspecified)	·	·	·	?	56µM*	·
O=C(CNS(=O)(=O)c1ccccc1)NCc1ccco1	-32%	79µM*	·	28%	0%	-18%
CCOc1ccc(C(=O)CSCCC(=O)O)cc1	·	32µM*	·	45%	-12%	25µM*
COC(=O)C1(CC(C)C)C=C2C(=C(C(C)C)C(=O)C2C)CN1 (stereo unspecified)	·	·	·	·	·	0%
COCCN(CC(=O)NCC1CCCO1)C(=O)CCC(=O)Nc1cc(C)ccn1 (stereo unspecified)	22%	28µM*	27%	47%	-8%	-9%
CN(C)CCCN(C(=O)c1ccc(S(=O)(=O)N2CCc3ccccc3C2)cc1)c1nc2c(F)cccc2s1	-9%	-12%	·	35%	-7%	4%
Cc1cccc(C)c1NC(=S)/N=C/N(C)C	-7%	-12%[59 µM]	6%	-22%	14µM*	-1%
